Laboratory results: PubChem BioAssay (NCATS)
Where “and” joins values, the source holds several entries; their conditions need not be identical. Identical values can stand only once. Inconclusive results are not listed. Where a call stands in place of a potency, no number is given. More than one record can exist for a structure, and the calls need not agree. Calls of active or inactive are those of the source. Unless noted, the call rests on the fitted dose curve.

Experiments:
[1] = Cell Viability - SH-SY5Y (AID 544; active means well fitted curve in the direction sought with a large enough effect; an effect the other way counts as inactive or inconclusive;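 further: cells exposed to compound for 40 hours; nearly all actives have a fitted effect of over 55% in size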)
In short: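 Quantitative HTS in SH-SY5Y neuroblastoma cells, 40 hr treatment at 37 °C, ATP content by luciferase luminescence; AC50 from Hill fits.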

[2] = Cell Viability - Renal Proximal Tubule (AID 545; active means well fitted curve in the direction sought with a large enough effect; an effect the other way counts as inactive or inconclusive;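 further: cells exposed to compound for 40 hours; nearly all actives have a fitted effect of over 40% in size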)
In short: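 Cytotoxicity is scored as a concentration-dependent drop in cellular ATP in primary rat renal proximal tubule cells exposed for 40 hr. AC50 derives from Hill modelling.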

[3] = Cell Viability - Mesenchymal (AID 546; active means well fitted curve in the direction sought with a large enough effect; an effect the other way counts as inactive or inconclusive;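 further: cells exposed to compound for 40 hours before reading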)
In short: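 In this qHTS cytotoxicity format, glomerulus-derived human mesenchymal kidney cells received compound for 40 hr, then luciferase-based ATP quantitation. Concentration-response data were fitted with the Hill equation.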

[4] = molecular target: Bile acid receptor (Homo sapiens) (UniProt Q96RI1); experiment: qHTS assay for small molecule antagonists of farnesoid X receptor signaling (AID 588526); further: potency means the concentration at half of the fitted maximal effect
Chain of Bile acid receptor (Homo sapiens) (Q96RI1 whole entry, looked up): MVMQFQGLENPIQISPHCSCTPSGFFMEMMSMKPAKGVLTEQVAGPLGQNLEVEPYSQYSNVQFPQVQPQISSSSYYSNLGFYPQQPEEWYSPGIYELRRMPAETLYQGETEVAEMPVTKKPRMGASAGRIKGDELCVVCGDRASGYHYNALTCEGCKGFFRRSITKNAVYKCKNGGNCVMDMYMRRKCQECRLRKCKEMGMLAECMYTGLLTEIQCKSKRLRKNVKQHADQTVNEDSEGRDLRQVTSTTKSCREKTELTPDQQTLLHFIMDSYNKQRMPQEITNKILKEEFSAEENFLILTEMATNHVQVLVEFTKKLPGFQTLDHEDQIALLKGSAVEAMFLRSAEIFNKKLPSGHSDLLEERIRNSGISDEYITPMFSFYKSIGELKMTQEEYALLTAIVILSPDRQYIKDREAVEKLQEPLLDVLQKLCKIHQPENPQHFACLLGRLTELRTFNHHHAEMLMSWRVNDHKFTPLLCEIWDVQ
In short: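 Concentration-response titrations were fitted to the Hill equation for half-maximal inhibition and maximal response, with data normalised to 50 uM chenodeoxycholic acid and DMSO control wells. Cells: FXR-UAS-bla HEK293T, dialyzed FBS.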

[5] = molecular target: Glucocorticoid receptor (Homo sapiens) (UniProt P04150); experiment: qHTS assay for small molecule agonists of glucocorticoid receptor signaling (AID 588532; active means well fitted curve in the direction sought with a large enough effect in the signal ratio, with a control signal flat; the % refers to the signal ratio); settings: HeLa MMTV-bla, beta-lactamase ratio, agonist, 18 h; stronger effect = higher value; percent of dexamethasone control, DMSO zero
Chain of Glucocorticoid receptor (Homo sapiens) (P04150 whole entry, looked up): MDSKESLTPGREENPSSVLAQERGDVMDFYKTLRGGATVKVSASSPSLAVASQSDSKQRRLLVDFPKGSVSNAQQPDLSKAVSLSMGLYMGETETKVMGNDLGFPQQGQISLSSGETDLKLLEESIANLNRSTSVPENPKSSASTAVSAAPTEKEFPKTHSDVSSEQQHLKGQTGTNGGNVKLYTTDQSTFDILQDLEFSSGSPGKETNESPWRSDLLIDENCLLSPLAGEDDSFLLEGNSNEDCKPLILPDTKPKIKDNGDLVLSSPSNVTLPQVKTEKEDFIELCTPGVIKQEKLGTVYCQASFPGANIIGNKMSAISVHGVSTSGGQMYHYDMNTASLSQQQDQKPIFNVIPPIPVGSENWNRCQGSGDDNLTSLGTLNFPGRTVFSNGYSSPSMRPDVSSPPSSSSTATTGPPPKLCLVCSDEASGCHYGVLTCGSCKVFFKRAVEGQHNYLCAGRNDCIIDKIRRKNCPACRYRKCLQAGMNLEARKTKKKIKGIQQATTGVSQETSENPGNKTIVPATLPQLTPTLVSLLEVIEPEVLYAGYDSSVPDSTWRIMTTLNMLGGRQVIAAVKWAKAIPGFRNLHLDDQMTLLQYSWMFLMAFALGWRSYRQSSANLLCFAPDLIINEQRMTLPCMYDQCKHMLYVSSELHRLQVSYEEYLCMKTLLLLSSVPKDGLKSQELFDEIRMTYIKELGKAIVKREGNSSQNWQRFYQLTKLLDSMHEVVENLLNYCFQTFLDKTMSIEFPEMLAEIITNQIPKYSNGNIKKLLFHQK
In short: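 MMTV-bla HeLa, beta-lactamase reporter; medium with 1% charcoal/dextran-stripped FBS; cpds up to 92 uM, 18 h, 37 C; CCF4 readout 460/530 nm; Hill fit → EC50, efficacy vs 0.1 uM dexamethasone = 100%.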

[6] = molecular target: Glucocorticoid receptor (Homo sapiens) (UniProt P04150); experiment: qHTS assay for small molecule antagonists of glucocorticoid receptor signaling (AID 588533; active means well fitted inhibition curve with a large enough effect in the signal ratio, with a control signal flat, not every such curve was filed as active; the % refers to the signal ratio;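 further: cells stimulated with 2 nM dexamethasone as agonist; potency means the concentration at half of the fitted maximal effect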)
In short: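 Antagonist-mode qHTS: compound titrations added to GRE-bla HeLa cells, then dexamethasone 2 nM final; 18 h, 37 C. CCF4 FRET fluorescence normalized to dexamethasone and DMSO; IC50 from Hill fit.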

[7] = qHTS assay for small molecule antagonists of peroxisome proliferator-activated receptor delta signaling (AID 588535; active means well fitted inhibition curve with a large enough effect in the signal ratio, with a control signal flat, not every such curve was filed as active; the % refers to the signal ratio;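 on max response: cells co-treated with a PPAR-delta agonist as stimulator during compound exposure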); settings: HEK293T PPARd-UAS-bla, beta-lactamase FRET ratio, 18 h; 460 nm channel
In short: (§1)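 Compounds tested in titration on PPAR-delta-UAS-bla HEK293T cells grown in charcoal/dextran-stripped serum (2%); beta-lactamase activity read via CCF4 emission at 460 and 530 nm.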

[8] = molecular target: Peroxisome proliferator-activated receptor delta (Homo sapiens) (UniProt Q03181); experiment: as above
Chain of Peroxisome proliferator-activated receptor delta (Homo sapiens) (Q03181 whole entry, looked up): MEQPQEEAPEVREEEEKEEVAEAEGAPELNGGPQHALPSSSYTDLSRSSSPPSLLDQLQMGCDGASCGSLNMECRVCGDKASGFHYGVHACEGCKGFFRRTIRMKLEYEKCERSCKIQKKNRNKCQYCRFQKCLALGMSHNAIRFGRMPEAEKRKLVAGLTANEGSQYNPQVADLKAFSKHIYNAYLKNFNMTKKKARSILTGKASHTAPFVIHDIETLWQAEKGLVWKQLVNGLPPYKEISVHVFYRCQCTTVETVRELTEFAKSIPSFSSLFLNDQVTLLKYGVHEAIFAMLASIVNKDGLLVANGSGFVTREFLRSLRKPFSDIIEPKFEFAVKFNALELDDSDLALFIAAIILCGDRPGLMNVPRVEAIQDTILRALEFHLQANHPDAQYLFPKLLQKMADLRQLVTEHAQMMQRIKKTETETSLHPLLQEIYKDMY
In short: as §1

[9] = molecular target: Vitamin D3 receptor (Homo sapiens) (UniProt P11473); experiment: qHTS assay for small molecule antagonists of vitamin D receptor signaling (AID 588541);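 further: receptor activated by calcitriol during compound treatment; series mostly up to about 77 µM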
Chain of Vitamin D3 receptor (Homo sapiens) (P11473 whole entry, looked up): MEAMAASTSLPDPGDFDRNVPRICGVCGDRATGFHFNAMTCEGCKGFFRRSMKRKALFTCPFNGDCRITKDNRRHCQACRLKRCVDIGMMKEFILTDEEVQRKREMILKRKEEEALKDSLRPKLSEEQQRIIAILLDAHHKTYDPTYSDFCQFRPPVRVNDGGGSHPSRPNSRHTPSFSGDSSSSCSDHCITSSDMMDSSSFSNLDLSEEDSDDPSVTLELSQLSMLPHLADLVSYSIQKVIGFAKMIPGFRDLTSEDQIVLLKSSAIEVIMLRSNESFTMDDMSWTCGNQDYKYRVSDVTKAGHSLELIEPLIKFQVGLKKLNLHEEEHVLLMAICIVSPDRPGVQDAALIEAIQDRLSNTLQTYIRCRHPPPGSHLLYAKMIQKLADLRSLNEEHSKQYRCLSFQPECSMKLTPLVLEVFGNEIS
In short: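 VDR-UAS-bla HEK293T cells (2000/well, 2% charcoal-stripped FBS) were treated with titrated compounds plus 1-alpha,25-dihydroxyvitamin D3 (50 nM or 3 nM final) for 16 h at 37 C. CCF4 beta-lactamase fluorescence was read; Hill fits gave IC50.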

[10] = molecular target: Vitamin D3 receptor (Homo sapiens) (UniProt P11473); experiment: qHTS assay for small molecule agonists of vitamin D receptor signaling (AID 588543)
In short: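 qHTS in agonist mode: compound titrations stimulate a VDR-driven β-lactamase reporter in HEK293T cells over 16 h at 37 °C. Response normalized to 50 nM 1α,25-dihydroxyvitamin D3 = 100%, DMSO = 0%; Hill fitting gives EC50 and maximal response.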

[11] = qHTS assay for small molecule agonists of retinoid X receptor alpha signaling (AID 588544); settings: HEK293T RXRa-UAS-bla, beta-lactamase reporter, 18 h; 530 nm emission
[12] = molecular target: Retinoic acid receptor RXR-alpha (Homo sapiens) (UniProt P19793); experiment: as above
Chain of Retinoic acid receptor RXR-alpha (Homo sapiens) (P19793 whole entry, looked up): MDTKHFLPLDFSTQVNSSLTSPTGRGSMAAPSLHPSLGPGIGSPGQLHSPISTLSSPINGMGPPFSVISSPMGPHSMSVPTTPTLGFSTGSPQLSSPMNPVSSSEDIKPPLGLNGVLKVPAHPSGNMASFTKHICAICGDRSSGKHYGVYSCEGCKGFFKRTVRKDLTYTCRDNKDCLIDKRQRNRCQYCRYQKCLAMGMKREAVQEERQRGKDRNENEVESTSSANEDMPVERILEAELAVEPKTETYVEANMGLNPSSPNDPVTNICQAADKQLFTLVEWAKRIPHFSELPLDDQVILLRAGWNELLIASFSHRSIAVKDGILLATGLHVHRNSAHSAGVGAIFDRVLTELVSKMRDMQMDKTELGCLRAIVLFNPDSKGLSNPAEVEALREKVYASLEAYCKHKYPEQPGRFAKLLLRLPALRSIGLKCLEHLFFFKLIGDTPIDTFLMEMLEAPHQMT

[13] = molecular target: Thyroid hormone receptor beta (Homo sapiens) (UniProt P10828); experiment: qHTS assay for small molecule agonists of thyroid hormone receptor beta signaling (AID 588545)
Chain of Thyroid hormone receptor beta (Homo sapiens) (P10828 whole entry, looked up): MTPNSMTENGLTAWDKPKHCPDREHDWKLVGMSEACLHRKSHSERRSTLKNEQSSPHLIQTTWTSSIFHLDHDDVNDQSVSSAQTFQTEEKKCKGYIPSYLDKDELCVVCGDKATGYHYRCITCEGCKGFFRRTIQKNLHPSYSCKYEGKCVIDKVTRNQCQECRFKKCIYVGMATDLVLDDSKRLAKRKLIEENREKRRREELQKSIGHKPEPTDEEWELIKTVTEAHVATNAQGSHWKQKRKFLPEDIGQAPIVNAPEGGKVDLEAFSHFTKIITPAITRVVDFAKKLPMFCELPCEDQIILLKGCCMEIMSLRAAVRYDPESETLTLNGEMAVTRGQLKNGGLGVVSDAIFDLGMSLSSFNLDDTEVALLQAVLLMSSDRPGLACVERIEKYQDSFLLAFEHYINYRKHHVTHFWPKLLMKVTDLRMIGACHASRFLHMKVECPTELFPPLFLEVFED
In short: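 Stimulation of a TR-driven beta-lactamase reporter was quantified in GripTite HEK 293 cells. Compound series ran for 18 hrs; curves were normalized to T3 and DMSO controls and fitted to yield EC50.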

[14] = molecular target: Voltage-gated inwardly rectifying potassium channel KCNH2 (Homo sapiens) (UniProt Q12809); experiment: qHTS Assay for Small Molecule Inhibitors of the Human hERG Channel Activity (AID 588834; active means well fitted curve in the direction sought with a large enough effect; an effect the other way counts as inactive or inconclusive;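 further: U2OS cells transduced with hERG by BacMam; top concentration of the series differs between compounds; lower thallium flux fluorescence means stronger hERG block; nearly all actives have a fitted effect of over 50% in size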)
Chain of Voltage-gated inwardly rectifying potassium channel KCNH2 (Homo sapiens) (Q12809 whole entry, looked up): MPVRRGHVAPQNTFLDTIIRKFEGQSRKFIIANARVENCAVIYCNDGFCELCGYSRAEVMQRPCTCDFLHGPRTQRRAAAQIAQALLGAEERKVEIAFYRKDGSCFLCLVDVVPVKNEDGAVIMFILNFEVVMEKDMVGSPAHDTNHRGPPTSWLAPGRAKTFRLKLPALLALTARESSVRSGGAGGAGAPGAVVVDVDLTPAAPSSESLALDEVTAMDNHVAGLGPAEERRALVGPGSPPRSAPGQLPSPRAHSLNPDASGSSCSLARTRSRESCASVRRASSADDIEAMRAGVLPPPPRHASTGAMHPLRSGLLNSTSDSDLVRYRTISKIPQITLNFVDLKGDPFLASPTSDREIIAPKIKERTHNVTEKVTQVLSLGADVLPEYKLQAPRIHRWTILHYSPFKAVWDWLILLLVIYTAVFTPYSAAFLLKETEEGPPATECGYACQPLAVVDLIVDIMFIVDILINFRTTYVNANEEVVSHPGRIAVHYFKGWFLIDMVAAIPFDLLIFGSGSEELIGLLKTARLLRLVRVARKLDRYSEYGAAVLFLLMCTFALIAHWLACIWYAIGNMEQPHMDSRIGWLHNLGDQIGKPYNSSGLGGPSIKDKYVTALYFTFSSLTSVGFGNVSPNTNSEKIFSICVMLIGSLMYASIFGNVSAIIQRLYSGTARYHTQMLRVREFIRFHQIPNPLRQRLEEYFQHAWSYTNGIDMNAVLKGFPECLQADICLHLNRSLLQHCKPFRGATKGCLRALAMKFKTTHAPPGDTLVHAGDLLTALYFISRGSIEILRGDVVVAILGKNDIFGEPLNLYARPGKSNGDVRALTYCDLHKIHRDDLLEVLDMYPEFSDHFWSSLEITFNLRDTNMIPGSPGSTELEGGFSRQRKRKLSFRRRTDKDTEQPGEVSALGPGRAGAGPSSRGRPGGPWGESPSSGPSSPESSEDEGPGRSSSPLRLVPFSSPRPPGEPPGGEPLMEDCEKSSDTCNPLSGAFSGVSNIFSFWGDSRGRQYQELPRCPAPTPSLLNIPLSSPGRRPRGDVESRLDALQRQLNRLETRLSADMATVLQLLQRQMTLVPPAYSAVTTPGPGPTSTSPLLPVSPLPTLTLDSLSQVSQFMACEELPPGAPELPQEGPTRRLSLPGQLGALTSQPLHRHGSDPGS
In short: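 Cells were infected with hERG-BacMam virus for 4 hrs at room temperature, grown overnight, then seeded at 2000/well. After dye loading and roughly 10 min compound treatment, thallium influx was triggered and fluorescence recorded.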

[15] = qHTS assay for small molecule agonists of the antioxidant response element (ARE) signaling pathway (AID 651741; active means well fitted activation curve with a large enough effect in the signal ratio; the % refers to the signal ratio; further: potency means the concentration at half of the fitted maximal effect); settings: HepG2 ARE-bla reporter, beta-lactamase FRET ratio, 16 h
In short: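 Beta-lactamase reporter expression driven by the antioxidant response element in HepG2 cells was detected by fluorescence with LiveBLAzer B/G FRET substrate (2 h, room temperature) following 16 h compound treatment at 37 C.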

[16] = qHTS assay for small molecule activators of the p53 signaling pathway (AID 651743; active means well fitted activation curve with a large enough effect in the signal ratio, not every such curve was filed as active; the % refers to the signal ratio; further: potency means the concentration at half of the fitted maximal effect); settings: HCT-116 p53RE-bla, beta-lactamase FRET ratio, 16 h; activation: stronger effect = higher value
In short: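 Here HCT-116 cells with an integrated p53-responsive beta-lactamase gene were incubated with compounds (16 hours, 37 C) after a 5-hour plating period; beta-lactamase activity was detected as fluorescence intensity via B/G FRET substrate.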

[17] = qHTS assay for small molecule activators of the nuclear factor-kappa B (NF-kB) signaling pathway (AID 651749; active means well fitted activation curve with a large enough effect in the signal ratio; the % refers to the signal ratio; further: series mostly up to about 77 µM); settings: NF-kB-bla ME-180 cells, beta-lactamase FRET ratio, 16 h; stronger effect = higher value
In short: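 Beta-lactamase reporter expression, controlled by NF-kB response elements in ME-180 cells, was quantified fluorometrically via FRET disruption; cells at 2,000/well had been incubated with 23 nL test compound for 16 hr.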

[18] = qHTS assay for small molecule disruptors of the mitochondrial membrane potential - 1 hr assay (AID 651754); further: potency means the concentration at half of the fitted maximal effect; nearly all actives have a fitted effect of over 35% in size
In short: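 In this qHTS format, a 1 hr compound treatment of HepG2 cells precedes Mito-MPS staining, and membrane potential is judged from aggregate (red) against monomer (green) fluorescence intensity.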

[19] = molecular target: Tumor necrosis factor (Homo sapiens) (UniProt P01375); experiment: qHTS assay to identify small molecules that stimulate Tumor Necrosis Factor-alpha (TNF-alpha) secretion (AID 651757; active means well fitted curve in the direction sought with a large enough effect in the signal ratio; the % refers to the signal ratio)
Chain of Tumor necrosis factor (Homo sapiens) (P01375 whole entry, looked up): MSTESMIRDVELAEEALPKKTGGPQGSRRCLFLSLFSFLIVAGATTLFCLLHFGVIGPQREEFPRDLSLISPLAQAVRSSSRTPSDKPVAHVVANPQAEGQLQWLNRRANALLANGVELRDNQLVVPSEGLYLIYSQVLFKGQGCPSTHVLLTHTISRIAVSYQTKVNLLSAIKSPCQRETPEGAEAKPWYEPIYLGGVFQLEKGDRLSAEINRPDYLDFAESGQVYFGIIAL
In short: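 Using 3000 THP-1 cells per well, compounds and controls were applied for 17 hrs at 37 C. Detection followed with two labeled anti-TNF-alpha antibodies (cryptate donor, XL665 acceptor) for 3 hr at room temperature, measured by TR-FRET.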

[20] = molecular target: Nuclear receptor subfamily 1 group I member 2 (Rattus norvegicus) (UniProt Q9R1A7); experiment: qHTS assay for small molecule activators of the rat pregnane X receptor (rPXR) signaling pathway (AID 651751; call rule not given here); settings: rPXR reporter cells, luciferase (One-Glo), 24 h
Chain of Nuclear receptor subfamily 1 group I member 2 (Rattus norvegicus) (Q9R1A7 whole entry, looked up): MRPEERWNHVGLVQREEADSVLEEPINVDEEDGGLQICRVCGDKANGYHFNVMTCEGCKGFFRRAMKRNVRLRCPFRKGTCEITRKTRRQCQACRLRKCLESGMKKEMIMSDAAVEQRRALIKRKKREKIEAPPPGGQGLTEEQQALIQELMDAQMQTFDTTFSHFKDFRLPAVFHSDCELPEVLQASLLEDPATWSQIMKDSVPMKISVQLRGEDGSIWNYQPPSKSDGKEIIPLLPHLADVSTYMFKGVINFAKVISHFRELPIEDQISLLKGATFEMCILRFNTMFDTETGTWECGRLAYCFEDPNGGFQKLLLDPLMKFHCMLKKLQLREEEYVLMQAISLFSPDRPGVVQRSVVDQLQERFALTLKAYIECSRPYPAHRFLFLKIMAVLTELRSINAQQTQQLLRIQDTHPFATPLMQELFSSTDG

## CC(C)(c1cc(Br)c(O)c(Br)c1)c1cc(Br)c(O)c(Br)c1
[1]
  outcome: inactive
[2]
  outcome: inactive
[3]
  outcome: inactive
[4]
  Potency: 28.2 µM (active) and inactive
[5]
  activation: -10.8% (inactive) and 25.4% (inactive) and -11.2% (inactive)
[6]
  Potency: 44.7 µM (active)
[7]
  max response: -3.55% and -29% and 5.87%
[8]
  outcome: inactive
[9]
  outcome: inactive
[10]
  outcome: inactive
[11]
  max response: 4.03% and -9.48% and 2.35%
[12]
  outcome: inactive
[13]
  outcome: inactive
[14]
  Potency: inactive
[15]
  Potency: 29.8 µM (active) and 23.7 µM (active) and 48.6 µM (active)
[16]
  Potency: 28.2 µM (active)
[17]
  activation: 2.39% (inactive) and 3.54% (inactive) and 2.16% (inactive)
[18]
  Potency: 18.8 µM (active)
[19]
  Potency: inactive
[20]
  max response: 4.59% (inactive) and 7.9% (inactive) and 1.02% (inactive)
